According to PubChem BioAssay AID504834 (National Center for Advancing Translational Sciences (NCATS), 2011):
Out of some 320,000 compounds screened, about 22,000 (6.9%) were called active. Another 27% or so got no clear call; they are omitted. The full list was thinned out, with actives kept by preference. Unmarked numbers belong to inactive results. The call rests on the fitted dose curve; in most records, active means well fitted inhibition curve with a large enough effect; inconclusive means small, poorly fitted or top-dose-only effect, or another doubt; inactive means no such curve, though single readings can be large or run the other way.

experiment: Primary qHTS for delayed death inhibitors of the malarial parasite plastid, 96 hour incubation; details: P. falciparum luciferase reporter growth; series mostly up to 28.7 µM; activity change, negative = inhibition: at the top concentration
Procedure, shortened: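 Erythrocytes infected with luciferase-expressing P. falciparum were dispensed at 2% hematocrit and 0.05% parasitemia (final), then incubated with compounds 96 hours at 37 C in 5% CO2. Luminescence after detection reagent addition reported growth.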
On the % scale 0 is the no-effect control and ±100 the full control effect; potency means the concentration at half of the fitted maximal effect.

Row | Structure (SMILES) | activity change, negative = inhibition | Potency
1 | CC(C)(C)SCCSC1=CC(=O)CC(c2ccccc2)C1 (centres undefined) | 35.7% | –
2 | Cc1cccc(C)c1NC(=O)CCCSc1nnc(-c2ccco2)n1-c1ccccc1 | 22.3% | –
3 | Cc1cccc(C(=O)N2CCCC(Nc3ccc(C(C)C)cc3)C2)n1 (centres undefined) | 25.2% | –
4 | O=C(CN(CC1CCCO1)C(=O)CNS(=O)(=O)c1ccc(F)cc1)NCc1ccco1 (centres undefined) | 19.6% | –
5 | COc1ccc(NC(=O)c2cnc(NS(=O)(=O)c3ccccc3)nc2)cc1 | 82.4% | –
6 | COc1ccc(C(=O)c2c(C)c(CCC#N)n3ccccc23)c(OC)c1 | -23.2% | –
7 | O=C(OC1CCOC1=O)c1cccc(S(=O)(=O)Nc2ccc(F)cc2)c1 (centres undefined) | -31.8% | –
8 | CC(/C=N/NC(=O)c1cc(-c2ccc3ccccc3c2)n[nH]1)=C\c1ccco1 | 10.6% | –
9 | COc1ccc(C(=O)Nc2c(Cl)cc(Cl)cc2C(=O)N2CCC(C)CC2)cc1 | – | 13.1 µM (active)
10 | COc1ccc(NC(=O)CN(C)C(=O)CNC(=O)C2CCCCC2)cc1 | 1.78% | –
11 | CC(C)CC(O)C1CCN(C(=O)CCc2nnc(-c3ccc4c(c3)OCO4)o2)CC1 (centres undefined) | 26.7% | –
12 | Cc1nc2nc(COc3ccccc3)[nH]n2c(=O)c1Cc1ccccc1 | 29% | –
13 | CCOC(=O)N1CCN(CCC(=O)Nc2ccccc2)CC1 | -13.3% | –
14 | COc1ccc(-c2nc3n(c(=O)c2C#N)CCS3)c(OC)c1 | 37.4% | –
15 | CCC1Sc2ccc(S(=O)(=O)CCC(=O)NCc3cccs3)cc2NC1=O (centres undefined) | 6.87% | –
16 | COc1ccc(S(=O)(=O)NC(C)C)cc1C(=O)NC1CCCCC1 | -13.1% | –
17 | COc1ccc(S(=O)(=O)N2CCN(C(=S)NCC3CCCO3)CC2)cc1OC (centres undefined) | -5.09% | –
18 | COc1cccc(NC(=O)N2CCC(NC(=O)C(Cc3cccc(C)c3)NC(C)=O)CC2)c1 (centres undefined) | -1.88% | –
19 | CCOC(=O)C1(CCOC)CCN(Cc2cc3ccccc3s2)CC1 | -25.4% | –
20 | Cc1cc(C(=O)NC2CC(C)(C)Cc3c2cnn3-c2ccccc2)n[nH]1 (centres undefined) | -4.15% | –
21 | COC(=O)[C@@H]1CC(O)CN1C(=O)C12CC3CC(CC(C3)C1)C2 (some centres undefined) | 31.1% | –
22 | CC(C)C[C@H](NC(=O)[C@@H]1O[C@H]1C(=O)O)C(=O)NCCCCN=C(N)N | – | 3.29 µM (active)
23 | Oc1ccc(C2Nc3cccc4cccc(c34)N2)cc1 | – | 10.4 µM (active)
24 | COc1cnc(-c2ccccn2)nc1Oc1ccc(C(C)(C)C)cc1 | – | 0.329 µM (active)
25 | CCCn1c(C2CCCN2c2nc(-c3ccc(C)cc3)cs2)nc2cc(Cl)c(N3CCCCC3)cc21 (centres undefined) | – | 3.29 µM (active)

Row | Structure (SMILES) | activity change, negative = inhibition | Potency
26 | Cc1ccc(C(=O)N2CC(=O)Nc3ccc(F)cc3C2c2ccc(F)cc2)cc1 (centres undefined) | – | 1.47 µM (active)
27 | NS(=O)(=O)c1ccc2nc(NC(=O)CS(=O)(=O)c3ccc(F)cc3)sc2c1 | -3.76% | –
28 | O=[N+]([O-])c1ccc(N2CCN(CC(O)COc3ccccc3)CC2)cc1 (centres undefined) | 17.6% | –
29 | Cc1cc(F)ccc1N1CCC(N2CCN(C)C(CCO)C2)CC1 (centres undefined) | 0% | –
30 | Cc1ccc(Oc2nc3ccccc3n3c(C)nnc23)cc1 | -7.96% | –
31 | c1ccc(-c2cc(-c3ccccc3)[nH]n2)cc1 | -17.7% | –
32 | COc1cc(OC)nc(S(C)(=O)=O)n1 | – | 11.7 µM (active)
33 | CCc1cc(-c2nnc(SCC(=O)NC3CC3)n2C)cs1 | 0.597% | –
34 | CCOc1ccc(NC(=O)CN(C)C(=O)CCSc2ccc(F)cc2)cc1OCC | -18.2% | –
35 | Cc1ccnc(NC(=O)CCNS(=O)(=O)c2ccc(C)c(C)c2)c1 | 253% | –
36 | CCCCC1(C(=O)OCC)NC(c2ccc(O)cc2)C2C(=O)N(c3ccccc3)C(=O)C21 (centres undefined) | 34.6% | –
37 | CCc1cccc(C)c1NC(=O)COC(=O)CNC(=O)c1cccs1 | 34.6% | –
38 | Cc1ccc(C(=O)N2CC(=O)Nc3ccccc32)o1 | 7.15% | –
39 | O=C(Cn1c(NCCO)nc2ccccc21)c1ccc(Cl)cc1Cl | 26.7% | –
40 | CCc1cccc(NC(=O)CCC(=O)O)c1 | 33.6% | –
41 | O=[N+]([O-])c1cccc(Nc2c3ccccc3nc3ccccc23)c1 | -0.0462% | –
42 | CC(C)CCNC(=O)c1ccc2c(Cl)c3c(nc2c1)CCC3 | 34% | –
43 | Cc1cc(C)nc(SCc2ccccc2C#N)n1 | 103% | –
44 | COc1ccc(Cn2c(=S)[nH]c3cc(C(=O)N4CCCCC4)ccc3c2=O)cc1 | 9.86% | –
45 | Cc1cc(C)c2c(=O)[nH]c(SCC(=O)Nc3ccc(Br)cc3)nc2n1 | -7.23% | –
46 | COc1cccc(NC(=O)CN(C)C(=O)/C=C/c2cn(-c3ccccc3)nc2-c2cccs2)c1 | 3.17% | –
47 | C=CCn1c(SCC(=O)NC23CC4CC(CC(C4)C2)C3)nc(O)cc1=O | -29.2% | –
48 | CC(CN1CCOCC1)c1ccccc1 (centres undefined) | 25.6% | –
49 | CCOC(=O)N1CCN(Cc2nc3ccc([N+](=O)[O-])cc3c(=O)n2-c2cccc(OC)c2)CC1 | – | 2.33 µM (active)
50 | CC1CN(S(=O)(=O)c2cccc(C(F)(F)F)c2)CN1C(=O)N1CCOCC1 (centres undefined) | -13% | –

Row | Structure (SMILES) | activity change, negative = inhibition | Potency
51 | COc1ccc(Cl)cc1NC(=O)CN(C)CC(=O)Nc1ccc2c(c1)OCO2 | -0.297% | –
52 | Cc1nc2nc(C)c(CCC(=O)N3CCC4(CC3)OCCO4)c(C)n2n1 | – | 11.7 µM (active)
53 | COc1ccc2c3c(c(=O)oc2c1)C1O[C@](CCCCN2C(=O)c4ccccc4C2=O)(Cc2c1ccc1ccccc21)O3 | 49.1% [at 5.75 µM] | –
54 | O=C(CSc1nc2ccccc2[nH]1)Nc1nc(-c2ccccc2)c(-c2ccccc2)o1 | – | 13.1 µM (active)
55 | CCOc1cc(C(=S)N2CCOCC2)ccc1O | – | 13.1 µM (active)
56 | O=C(Nc1ccccc1F)C1C2C=CC3(O2)C1C(=O)N(c1cccnc1)C3C(=O)NC1CCCCC1 (centres undefined) | – | 13.1 µM (active)
57 | COc1ccccc1NC(=O)CSc1nnc(Cn2nnc(-c3ccccc3)n2)n1-c1ccccc1 | – | 7.38 µM (active)
58 | Cc1cc(C)cc(C(=O)NC(CC(N)=O)c2ccc(N3CCC(N4CCCCC4)CC3)c([N+](=O)[O-])c2)c1 (centres undefined) | 73.1% | –
59 | CCOC(=O)N1CCN(C(=O)c2ccc(S(=O)(=O)Nc3cccc(C(F)(F)F)c3)cc2)CC1 | -11% | –
60 | CCc1ccc(NC(=O)Cn2nnc(C(=O)NCc3ccc4c(c3)OCO4)c2N)cc1 | 20.3% | –
61 | O=C(COC(=O)c1ccc([N+](=O)[O-])cc1Cl)NC(=O)c1ccccc1 | 28.7% | –
62 | COc1ccc(CNS(=O)(=O)c2cc(-c3cc(C)no3)ccc2C(C)C)cc1 | 21.3% | –
63 | Cc1ccc(CNC(=O)C(=O)c2cn(CC(=O)N3CCOCC3)c3ccccc23)cc1 | 41.8% | –
64 | CCN(CC)C(=O)c1nc[nH]c1C(=O)N(C)Cc1ccccc1 | 0% | –
65 | Oc1c(C=Nc2cccc3nsnc23)ccc2ccccc12 | 0% | –
66 | Cc1cccc(NC(=O)C(C)N2C(=O)C3C4CC(C(Br)C4Br)C3C2=O)c1 (centres undefined) | 104% | –
67 | O=C(CN(C(=O)CCC(=O)Nc1nccs1)c1ccc(F)cc1)NCc1ccc2c(c1)OCO2 | 45.9% | –
68 | O=C(O)c1ccc(NC(=O)c2cn(-c3ccccc3)nc2-c2ccc(Cl)cc2)cc1 | 47.7% | –
69 | COc1ccc(-n2nc3c(c2NC(=O)Cc2cccc(C)c2)CS(=O)C3)cc1 (centres undefined) | -26.6% | –
70 | CC1=C(C(=O)OCc2ccccc2)C(c2ccc(C(F)(F)F)cc2)NC(=O)N1CCCCCC(=O)O (centres undefined) | – | 13.1 µM (active)
71 | Cc1cccc2sc(N(CCCN(C)C)C(=O)CCS(=O)(=O)c3ccccc3)nc12 | 5.57% | –
72 | COc1ccc(CNc2cc(C)cc(C)c2)cc1OC | 333% | –
73 | COc1ccc2c(c1)c1ncn(Cc3ccccn3)c(=O)c1n2C | -10.8% | –
74 | Cc1cc(Cl)ccc1OCCCC(=O)NCc1ccccn1 | -1.6% | –
75 | O=C(Cn1nc(C(=O)O)c2ccccc2c1=O)Nc1ccc(F)cc1 | 50.2% | –

Row | Structure (SMILES) | activity change, negative = inhibition | Potency
76 | S=C(NCc1ccco1)NCc1ccccc1Cl | 41.9% | –
77 | CCOc1ccc(C(=O)Nc2cccc(SC)c2)cc1 | 186% | –
78 | COc1ccc(/C=C2\N=C3CCCN3C2=O)cc1 | 43.5% | –
79 | O=C(C1CCCO1)N1CCN(S(=O)(=O)c2ccc(Br)cc2)CC1 (centres undefined) | 37% | –
80 | CC(C)Cn1c(N)c(C(=O)COC(=O)C2CCCN2C(=O)c2cccs2)c(=O)n(C)c1=O (centres undefined) | 2.49% | –
81 | CN1C(C(=O)NCC2CC2)CC2Cn3c(nc4ccccc43)C21 (centres undefined) | 56.6% | –
82 | Cc1[nH]c(C)c(S(=O)(=O)N2CCN(c3cccc(C(F)(F)F)c3)CC2)c1C(=O)N1CCCC1 | -18% | –
83 | CCOc1ccc(S(=O)(=O)NCCC(=O)NCC2CCCO2)cc1 (centres undefined) | 24% | –
84 | O=C1NCC(=O)N(Cc2ccccc2)/C1=C/c1ccccc1 | 3.39% | –
85 | COc1ccc(Cl)cc1NS(=O)(=O)c1cccc(C(=O)NC2CCC(O)CC2)c1 (centres undefined) | -3.89% | –
86 | COc1cc(-c2n[nH]c(=S)n2Cc2ccccc2)cc(OC)c1OC | -5.2% | –
87 | Cc1nn2c(=O)cc(COC(=O)c3ccc(NC(=O)C(C)(C)C)cc3)nc2s1 | -3.18% | –
88 | O=C(Nc1ccn(Cc2ccc(F)cc2)n1)c1ccncc1 | – | 9.28 µM (active)
89 | CCC(=O)c1cc(F)ccc1OCC(=O)Nc1ccc2c(c1)OCCO2 | -52.7% | –
90 | COc1ccc(NC(=O)C(C)N2c3cccc4cccc(c34)S2(=O)=O)c(OC)c1 (centres undefined) | – | 2.94 µM (active)
91 | COc1ccc(-c2cc(C(=O)N3CCN(c4ccc(F)cc4)CC3)no2)cc1 | 116% | –
92 | C=CCn1c(SCCOc2ccc(OC)cc2)nnc1C(NC(=O)c1ccc(OC)cc1)C(C)C (centres undefined) | – | 10.4 µM (active)
93 | Cc1cccc(OCC(=O)NC2CC(C)(C)NC(C)(C)C2)c1 | 6.25% | –
94 | CC1CCC(CN2CCN=C2N(C)C)CC1 (centres undefined) | 3.19% | –
95 | C=CC[n+]1c(-c2ccc(C)cc2)csc1NNC(=O)Nc1ccccc1 | – | 7.38 µM (active)
96 | COc1cccc(CSc2nc3nc(C)cc(C)n3n2)c1 | -2.95% | –
97 | Cc1cc(C)c2[nH]c(=O)c(C(c3nnnn3Cc3ccc4c(c3)OCO4)N3CCCC3)cc2c1 (centres undefined) | 0% | –
98 | Cc1c(C(=O)Nc2ccccn2)oc2ccc(Br)cc12 | 11.2% | –
99 | CSc1ccc(S(=O)(=O)NCC(=O)OCC(=O)NC2(C#N)CCCCC2)cc1[N+](=O)[O-] | 26.1% | –
